The record followed here is PubChem BioAssay (NCI).

About 83,000 compounds went through this panel and 20% of them were active in at least one assay; those are over-represented in the sample as a whole.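 Single-concentration screen, 48 h exposure, 96-well plates. Endpoint: percent growth. Below 10 = active.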 Values without a mark were called inactive. Activity calls are given as the source filed them.

Holding throughout (assay): NCI-60 one-dose screen, 48 h (100 = growth as untreated, 0 = no growth, -100 = all killed)
The test system of one experiment is HCT-15 colon. As to conditions: 10 µM unless noted.
For another experiment, the system named is HT29 colon. As to conditions: 10 µM unless noted.
The subject of a further experiment is SNB-19 CNS. As to conditions: 10 µM unless noted.
The next experiment has as its system U251 CNS. The settings on record: 10 µM unless noted.
A further experiment relates to PC-3 prostate. The settings on record: 10 µM unless noted.
A further experiment concerns SK-MEL-5 melanoma. The settings on record: 10 µM unless noted.
For another experiment, the system named is UACC-62 melanoma. The settings on record: 10 µM unless noted.
The next experiment deals with LOX IMVI melanoma. The settings on record: 10 µM unless noted.
The test system of a further experiment is SK-MEL-28 melanoma. As to conditions: 10 µM unless noted.
Another experiment concerns SK-MEL-2 melanoma. As to conditions: 10 µM unless noted.
Another experiment deals with EKVX NSCLC. The settings on record: 10 µM unless noted.
In a further experiment the test system is SN12C renal. The settings on record: 10 µM unless noted.
The test system of another experiment is UO-31 renal. As to conditions: 10 µM unless noted.
The subject of the next experiment is TK-10 renal. As to conditions: 10 µM unless noted.
The next experiment concerns ACHN renal. As to conditions: 10 µM unless noted.
The subject of another experiment is CAKI-1 renal. As to conditions: 10 µM.
Another experiment concerns A498 renal. As to conditions: 10 µM unless noted.
In another experiment the test system is CCRF-CEM leukemia. As to conditions: 10 µM unless noted.
The test system of the next experiment is MOLT-4 leukemia. As to conditions: 10 µM unless noted.
The subject of another experiment is SNB-75 CNS. As to conditions: 10 µM unless noted.

In the case of `COc1cc(/C=N/n2cnc3oc(-c4ccccc4)cc3c2=N)cc(CN2CCOCC2)c1O`, the growth with HCT-15 colon is 27.9%; in the experiment on HT29 colon, 60.3%; with SNB-19 CNS it was 101%; with U251 CNS it was 53.7%; in the experiment on PC-3 prostate, 64.6%; with SK-MEL-5 melanoma, 62.3%. For the same compound, the growth with UACC-62 melanoma was 62.5%; with LOX IMVI melanoma, 8.3% (active); with SK-MEL-28 melanoma, 78.3%; with SK-MEL-2 melanoma, 104%; in the experiment with EKVX NSCLC, 89.9%; in the experiment on SN12C renal, 72.4%. Besides, the growth was 74% in the experiment with UO-31 renal; 102% in the experiment on TK-10 renal; 28% in the experiment on ACHN renal; 43.7% in the experiment with CAKI-1 renal; 53.8% in the experiment on A498 renal; 26.2% in the experiment on CCRF-CEM leukemia. Also, in the experiment with MOLT-4 leukemia, the growth is 52.9%.
Consider `O=C(CN1C(=O)CSC1=O)Nc1ccc(C(=O)/C=C/c2cc3ccccc3nc2Cl)cc1`, for which the growth is 79.3% with HCT-15 colon; 17.4% in the experiment on HT29 colon; 83.4% in the experiment on SNB-19 CNS; 77.2% in the experiment on U251 CNS; 70.5% with PC-3 prostate; 34% in the experiment on SK-MEL-5 melanoma. Further, the growth in the experiment on UACC-62 melanoma is 74%; with LOX IMVI melanoma, 37.5%; in the experiment with SK-MEL-28 melanoma, 95.4%; in the experiment with SK-MEL-2 melanoma, 88.5%; with EKVX NSCLC, 72.1%; with SN12C renal, 83.8%. Also, the growth is 59.5% in the experiment on UO-31 renal; 92.1% with TK-10 renal; 83.5% in the experiment on ACHN renal; 63% with CAKI-1 renal; 94.3% in the experiment on A498 renal; 45.5% with CCRF-CEM leukemia. For the same compound, in the experiment with MOLT-4 leukemia, the growth was 36.4%.
As to `O=C(CCCCCCN1CC(=O)N2[C@@H](c3cc(F)cc(F)c3)c3[nH]c4ccccc4c3C[C@H]2C1=O)NO`, the growth with HCT-15 colon was 96.7%; in the experiment on HT29 colon, 47.8%; in the experiment on SNB-19 CNS it was 65.9%; with U251 CNS, 57.3%; with PC-3 prostate it was 48.5%; in the experiment with SK-MEL-5 melanoma, 47.2%. Moreover, the growth with UACC-62 melanoma was 21.4%; in the experiment on LOX IMVI melanoma, 19.6%; with SK-MEL-28 melanoma, 52.7%; in the experiment on SK-MEL-2 melanoma, 62.1%; with EKVX NSCLC, 78.9%; in the experiment with SN12C renal, 71.9%. The growth was 61.6% in the experiment on UO-31 renal; 69.6% in the experiment with TK-10 renal; 88.8% in the experiment on ACHN renal; 64.7% with CAKI-1 renal; 77.6% in the experiment with A498 renal; 16.5% in the experiment with CCRF-CEM leukemia. The growth in the experiment on MOLT-4 leukemia is 14.2%.
Consider `COc1cc2cc(Oc3ccc(NC(=O)Nc4cc(C(F)(F)F)cc(C(F)(F)F)c4)cc3)c(C)nc2cc1OCCN(C)C`, for which the growth in the experiment with HCT-15 colon is 103%; in the experiment with HT29 colon it was 120%; with SNB-19 CNS, 103%; with U251 CNS it was 107%; in the experiment on PC-3 prostate, 110%; with SK-MEL-5 melanoma it was 102%. Also, the growth with UACC-62 melanoma was 93.1%; in the experiment on LOX IMVI melanoma it was 108%; with SK-MEL-28 melanoma, 110%; in the experiment with SK-MEL-2 melanoma, 113%; in the experiment with EKVX NSCLC it was 106%; in the experiment on SN12C renal it was 100%. The growth in the experiment on UO-31 renal is 89.5%; in the experiment on TK-10 renal, 109%; in the experiment with ACHN renal, 107%; in the experiment with CAKI-1 renal it was 93.4%; in the experiment on A498 renal, 113%; with CCRF-CEM leukemia, 110%. Moreover, in the experiment with MOLT-4 leukemia, the growth is 107%.
Take `COc1cc2cc(Oc3ccc(NC(=O)Nc4cccc(C(F)(F)F)c4)cc3)c(C)nc2cc1OCCN(C)C`: the growth in the experiment with HCT-15 colon is 25%; in the experiment on HT29 colon, 60.1%; with SNB-19 CNS, 99%; with U251 CNS it was 84.8%; in the experiment on PC-3 prostate it was 85.9%; in the experiment on SK-MEL-5 melanoma, 81.2%. For the same compound, the growth in the experiment on UACC-62 melanoma is 100%; in the experiment on LOX IMVI melanoma, -74.9% (active); in the experiment on SK-MEL-28 melanoma it was 91.6%; in the experiment on SK-MEL-2 melanoma, 111%; in the experiment on EKVX NSCLC, 92.9%; in the experiment with SN12C renal, 92.3%. For the same compound, the growth with UO-31 renal was 89.8%; in the experiment with TK-10 renal, 110%; in the experiment on ACHN renal, 97.3%; in the experiment on CAKI-1 renal, 89.9%; in the experiment with A498 renal it was 106%; in the experiment with CCRF-CEM leukemia, 71.4%. Also, the growth in the experiment on MOLT-4 leukemia was 80.5%.
`Oc1ccc(CSc2nnc(-c3ccncc3)n2-c2ccccc2)c2cccnc12`: the growth in the experiment on HCT-15 colon was 15.1%; with HT29 colon, 96%; in the experiment on SNB-19 CNS, 12.7%; with U251 CNS it was 15.8%; in the experiment with PC-3 prostate, 18.9%; with SK-MEL-5 melanoma it was 1.83% (active). Further, the growth with UACC-62 melanoma was -4.64% (active); in the experiment with LOX IMVI melanoma, 20.4%; in the experiment on SK-MEL-28 melanoma, 29.4%; in the experiment on SK-MEL-2 melanoma it was 29.7%; in the experiment on EKVX NSCLC, 48.2%; in the experiment with SN12C renal, 11%. For the same compound, the growth in the experiment with UO-31 renal was 9.11% (active); in the experiment with TK-10 renal it was 34.1%; with ACHN renal, 14.4%; in the experiment with CAKI-1 renal, 15.7%; with A498 renal, 44%; with CCRF-CEM leukemia, 13.1%. Also, in the experiment on MOLT-4 leukemia, the growth is 20.1%.
As to `COc1ccc(-c2nnc(SCc3ccc(O)c4ncccc34)n2-c2ccccc2)cc1`, the growth in the experiment with HCT-15 colon is 9.65% (active); in the experiment on HT29 colon, 59.2%; in the experiment on SNB-19 CNS, 14.4%; with U251 CNS it was 11.2%; with PC-3 prostate, 20.7%; with SK-MEL-5 melanoma, -11% (active). Besides, the growth is 2.62% (active) in the experiment with UACC-62 melanoma; -10.9% (active) in the experiment with LOX IMVI melanoma; 20.2% with SK-MEL-28 melanoma; 33.8% in the experiment with SK-MEL-2 melanoma; 23.6% in the experiment with EKVX NSCLC; 24.3% in the experiment on SN12C renal. Further, the growth in the experiment with UO-31 renal is -12.2% (active); in the experiment on TK-10 renal it was 38.4%; in the experiment with ACHN renal it was 4.43% (active); with CAKI-1 renal it was 11.5%; in the experiment with A498 renal, 35.3%; with CCRF-CEM leukemia, 10.7%. In the experiment on MOLT-4 leukemia, the growth was 17.2%.
Consider `CS(=O)(=O)c1ccc2c(c1)c1c(n2Cc2ccc(Cl)cc2)CCCC1`, for which the growth is 54.9% in the experiment with HCT-15 colon; 75.5% with HT29 colon; 75.4% in the experiment on SNB-75 CNS; 72.3% in the experiment with SNB-19 CNS; 68.1% in the experiment on U251 CNS; 82.4% in the experiment on SK-MEL-5 melanoma. Further, the growth was 43.2% in the experiment with UACC-62 melanoma; 87.2% in the experiment with SK-MEL-28 melanoma; 71.2% in the experiment on EKVX NSCLC; 73.6% with SN12C renal; 55.1% in the experiment with UO-31 renal; 89.3% in the experiment with TK-10 renal. For the same compound, the growth was 66.8% in the experiment on ACHN renal; 54.4% in the experiment on CAKI-1 renal; 74.3% in the experiment with A498 renal; 81.9% in the experiment on CCRF-CEM leukemia; 64.3% with MOLT-4 leukemia.
